Shown are actives, neighbours in structure and some others; about 7.5% of the full set was active somewhere.
SMN2 splice enh: enhancers of SMN2 splice variant expression. HEK293 SMN2-luciferase splicing reporter, luminescence, 30-36 h. AID 1458. 210,000 tested, 2.8% active. Potency, µM (highest dose often 46.1 µM), most hits filed as activators; further: nearly all actives have a fitted effect of over 55% in size
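HEK293 cells carry an SMN2 minigene-luciferase reporter in which exon 7 inclusion puts luciferase in frame. Cells were seeded at 2000 cells/well, attached for 10-12 hours, then exposed to compounds for 30-36 hours at 37C before ONE-Glo luminescence.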
FLuc counter: firefly luciferase modulation, counter-screen for miR-21 project | P08659 | Potency, µM (titrated, usually from 57.5 µM), actives largely listed as inhibitors | purified FLuc, Km substrates, luminescence inhibition | AID 588342 | 360,000 tested, 6.9% active; further: nearly all actives have a fitted effect of over 55% in size
Target sequence (P08659 whole entry, looked up): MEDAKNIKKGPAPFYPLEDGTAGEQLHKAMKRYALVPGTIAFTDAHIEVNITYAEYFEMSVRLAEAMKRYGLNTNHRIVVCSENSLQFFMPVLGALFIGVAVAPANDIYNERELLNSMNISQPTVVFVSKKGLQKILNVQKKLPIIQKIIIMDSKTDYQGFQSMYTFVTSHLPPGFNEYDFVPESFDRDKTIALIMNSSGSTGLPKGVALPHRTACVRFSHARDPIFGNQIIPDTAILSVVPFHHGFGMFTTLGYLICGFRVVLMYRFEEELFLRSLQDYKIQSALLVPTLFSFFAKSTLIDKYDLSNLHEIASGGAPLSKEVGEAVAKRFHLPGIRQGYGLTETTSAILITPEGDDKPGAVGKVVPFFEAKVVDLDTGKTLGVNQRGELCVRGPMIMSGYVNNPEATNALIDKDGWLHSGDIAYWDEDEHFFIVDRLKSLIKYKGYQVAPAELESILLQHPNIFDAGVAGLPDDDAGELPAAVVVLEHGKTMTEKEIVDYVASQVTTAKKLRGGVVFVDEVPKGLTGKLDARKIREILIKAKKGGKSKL
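Biochemical qHTS of compounds, final roughly 60 µM downward over six points, against 10 nM purified firefly luciferase using Km concentrations of substrates (10 uM D-luciferin, 10 uM ATP) in Tris acetate pH 7.5 buffer; luminescence output.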
ELG1 genotox: induces genotoxicity in HEK293T cells with luciferase-tagged ELG1. HEK293T ELG1-luciferase reporter, luminescence, 16 h. Potency, µM (series often up to 46 µM), usual class: activators. 330,000 tested, 1.3% active. AID 504466; further: nearly all actives have a fitted effect of over 60% in size
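Quantitative HTS format in 1536-well plates. HEK293T ELG1-luciferase reporter cells receive test compound and are incubated 16 hr at 37 °C, 5% CO2; ONE-Glo added, 30 min room temperature, then luminescence read.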
NPC1 prom act: activators of NPC1 promoter; Huh7 NPC1 promoter luciferase reporter, 24 h; Potency, µM (titrated, usually from 9.22 µM), hits mostly activators; 320,000 tested, 2.4% active; further: nearly all actives have a fitted effect of over 60% in size
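NPC1 promoter–luciferase Huh7 cells; 24 h compound; luminescence.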
Luc counter: Kinase-Glo luciferase inhibition (counter-screen). Kinase-Glo luciferase, ATP luminescence, 8 min. Potency, µM (top dose mostly 38.3 µM), most hits filed as inhibitors. 200,000 tested, 0.28% active. AID 1379; further: nearly all actives have a fitted effect of over 60% in size
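Light output from Kinase-Glo luciferase with luciferin and 10 uM ATP in 50 mM imidazole pH 7.2, KCl, MgCl2, Tween 20, BSA; compound pin-delivered, 8-min ambient incubation, then luminescence read.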
Rab9 promoter act: activators of Rab9 promoter; Huh7 Rab9 promoter-luciferase reporter, luminescence, 24 h; Potency, µM (top dose mostly 9.22 µM), most hits filed as activators; 320,000 tested, 2.8% active; AID 485297; further: nearly all actives have a fitted effect of over 60% in size
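Cell-based reporter: Huh7 stable for Rab9 promoter-driven luciferase, plated in reduced-serum medium with 10% FBS at 1500 cells/well, compound-treated 24 h at 37 °C, luminescence read after 10 min reagent.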
Hits are given with their value; - = inactive; ? = inconclusive; . = not tested or not shown; [ ] = remark or other dose. The call rests on the fitted dose curve; in most records, active means well fitted curve in the direction sought with a large enough effect; inconclusive means small, poorly fitted or top-dose-only effect, or another doubt; inactive means no such curve, though single readings can be large; an effect the other way counts as inactive or inconclusive.

SMILES	SMN2 splice enh	FLuc counter	ELG1 genotox	NPC1 prom act	Luc counter	Rab9 promoter act
Cc1oc2ncn(C)c(=O)c2c1C(=O)NCCCN1CCCC(C)C1 (stereo not drawn)	.	-	.	.	.	.
O=C(CSc1nnc(-c2cccnc2)o1)Nc1ccccc1F	.	-	?	3.2µM	.	3.2µM
COCCNC(=O)c1cnc2sc(N3CCCCC3)nn2c1=O	.	-	.	.	.	.
COc1cccc(CN=C2Nc3ccccc3CS2)c1	14.1µM	12µM	?	2.82µM	-	3.16µM
O=C(COc1ccccc1Br)NC1CC1	.	-	?	-	.	-[1.84 µM]
O=C(Nc1ccc(Cl)cc1)/C(=C/c1cccc(O)c1)c1nc2ccccc2s1	-	?	-	-	-	-
Cn1c(O)c(N=NC(=O)c2ccco2)c2ccccc21	10µM	4.8µM	?	4µM	-	2.2µM
N[C@H](CO)Cc1cnc[nH]1	.	.	.	.	-	.
Cc1ccc(Nc2nc(C3CC3)cs2)cc1	4µM	3.8µM	8.2µM	4µM	-	3.5µM
O=C1N/C(=N/S(=O)(=O)Cc2ccccc2)S/C1=C/c1ccc2c(c1)OCO2	.	26.9µM	-	-	.	-
Cc1cc(C(=O)Nc2nnc(C(F)(F)F)s2)cs1	.	12µM	-	?	.	?
Cc1ccc(NCc2ccccc2O)cc1C	-	?	?	-	-	-
CCCn1c(/C=N/Nc2nc3ccccc3[nH]2)nc2ccccc21	-	13µM	?	-	-	-
O=C(Nc1ccc(Oc2ccc(C(=O)O)c(C(=O)O)c2)cc1)c1cccs1	.	21µM	-	-	-	-
C[C@@H]1Nc2ccc(Cl)cc2S(=O)(=O)N1	.	.	.	.	-	.
COc1cccc(C2=NC(C)(C)NC(c3ccccc3O)C2)c1 (stereo not drawn)	-	8.5µM	-	-	-	-
CCN(CC)c1ccc2cc(C(=O)NCc3ccc(F)cc3)c(=N)oc2c1	.	16.9µM	-	-	.	-
O=C(O)CN1C(=O)/C(=C\c2cccc(OCc3ccccc3)c2)SC1=S	.	15µM	-	-	.	-
Cc1ccc(C)c(NC(=O)CSc2nnc3[nH]c(=O)cc(-c4ccccc4)n23)c1	.	0.953µM	.	.	.	.
COc1ccc(NCc2nc3ccccc3n2CCOc2ccc(C)cc2)cc1	-	?	?	-	-	-
COc1ccc2cc3cc(C(=O)N(C)C4CCCCC4)oc3nc2c1	.	7.6µM	?	2.2µM	.	2.2µM
COc1ccc(-c2cc(C(=O)N/N=C\c3cc(OC)c(OC)c(OC)c3)[nH]n2)cc1	.	.	.	.	-	.
NC(=O)CSc1nnc(NC(=O)c2ccc(S(=O)(=O)N3CCOCC3)cc2)s1	.	?	-	-	.	-
COc1cccc(-c2cc(C(=O)N3CCCc4ccccc43)no2)c1	?	12µM	-	-	-	-
COc1cccc2cc(-c3nc4ccccc4[nH]3)c(=O)oc12	.	1.7µM	?	1.4µM	.	2.2µM
SMILES	SMN2 splice enh	FLuc counter	ELG1 genotox	NPC1 prom act	Luc counter	Rab9 promoter act
O=C1CC(Cc2ccccc2)C(=O)N1c1ncccn1 (stereo not drawn)	.	15µM	15µM	2.2µM	-	?
Cc1ccccc1N=Cc1cccc(O)c1O	-	?	-	-	-	-
CC1CCN(S(=O)(=O)CCNC(=O)c2ccccc2)CC1	.	-	-	-	.	-
CCOC(=O)c1c(C)[nH]c(C)c1S(=O)(=O)N1CCC(C(=O)Nc2ccc(F)cc2F)CC1	.	-	.	.	.	.
COC(=O)CSc1ncccc1-c1nc2ccccc2[nH]1	-	13µM	?	-	-	-
Cc1nc(N2CCCC2)c2c(C(=O)Nc3cccc(C)c3C)c(C)oc2n1	.	-	.	.	.	.
Cc1ccc(SCc2cn3cc(Cl)ccc3n2)cc1	.	13.5µM	-	?	.	?
CCCCN(C(=O)Cc1cccs1)c1nnc(-c2cccnc2)s1	20µM	19µM	-	?	-	-
NC(=O)/C(N=Nc1ccccc1)=N/Nc1ccccc1	.	-	-	-	.	-
Cc1cc(C)nc(NS(=O)(=O)c2ccc(NC(=O)CSc3nc(-c4ccccc4)c(C#N)c(=O)[nH]3)cc2)n1	-	10.7µM	-	-	-	-
CC(C)c1ccc(/C=C/C(=O)NCc2ccc(S(N)(=O)=O)cc2)cc1	-	13µM	-	-	-	-
CCN1CCN(c2cc(C)c3cc(NC(=O)CCC(=O)N4CCN(c5ccccc5)CC4)ccc3n2)CC1	.	?	-	-	.	-
Clc1ccc(C2Nc3cccc4cccc(c34)N2)cc1	.	19µM	-	-	.	-
CCCCCOC(=O)CSc1ncnc2sc3c(c12)CCC(C)C3 (stereo not drawn)	-	-	.	.	.	.
COc1ccc(OCc2cc(C(=O)N3CCC(OC)CC3)no2)c2ccccc12	.	11µM	?	?	.	2.5µM
Cc1ccc(C(=O)Nc2ccc3oc(-c4cc(Br)ccc4Cl)nc3c2)cc1	-	-	.	.	.	.
CCOCC(=O)Nc1cccc(Br)c1	-	-	-	-	-	-
O=C(Nc1ccc2nc(SCC(=O)N3CCOCC3)sc2c1)c1ccc(Br)cc1	.	11µM	.	.	.	.
Cc1ccc(Nc2nc3ccccc3c(=O)[nH]2)cc1C	?	-	-	-	-	?
Cc1ccccc1/C=C1\CCCc2ccccc2C1=O	10µM	2.4µM	?	4µM	?	0.89µM
CCc1ccccc1NC(=O)c1nn(-c2ccc(C)cc2)c(=O)c2c1c1ccccc1n2C	-	-	.	.	.	.
Cc1ccc(C(=O)NCC(=O)OCC(=O)c2ccc(C)c([N+](=O)[O-])c2)cc1	-	-	-	-	-	-
COc1ccc(Nc2nc(-c3ccccc3F)nc3ccccc23)cc1OC	.	26.9µM	-	-	.	-
CCCCOc1ncnc2c1[nH]c1ccc(C)cc12	.	1.1µM	?	?	.	?
COc1ccc(NC(=O)CN(Cc2ccccc2)S(=O)(=O)c2ccc(C)cc2)cc1Cl	-	-	.	.	.	.
SMILES	SMN2 splice enh	FLuc counter	ELG1 genotox	NPC1 prom act	Luc counter	Rab9 promoter act
Cc1nc(-c2ccccc2)cs1	-	-	-	-	-	-
Cc1ccc(Nc2nc3ccccc3c3nnc(C)n23)c(C)c1	.	-	.	.	.	.
CCCc1cnc2c(c1SCC(=O)Nc1ccccc1F)c(=O)n(C)c(=O)n2C	.	-	.	.	.	.
CC(C)(C)n1ncc2c(=O)n(CC(=O)NCc3ccc(F)cc3)cnc21	8.91µM	4.26µM	4.11µM	0.501µM	-	0.355µM
Cc1ccc(NC(=O)c2ccc(Br)o2)cc1S(=O)(=O)N(C)C	?	13µM	-	?	-	?
CCC1Oc2ccccc2N(CC(=O)NCCN2C(C)CCCC2C)C1=O (stereo not drawn)	10µM	-	-	-	-	-
Nc1ccccc1Nc1cc(-c2ccccc2)nn1-c1ccccc1	-	17µM	-	-	-	-

Compound activity from PubChem.
